# How the values were obtained:
# Assay in all cases: DAPPL (digital affinity profiling via proximity ligation, sequencing); 10 mM Tris-HCl pH 7.5, 50 mM NaCl, 1 mM DTT, 4% glycerol, room temperature, 30 min; GST-TFs on glutathione beads, 16-mer random dsDNA library, 0.1% formaldehyde crosslink after washing; high values mean tight binding
# Details in all cases: protein: recombinant; tags: N-terminal GST; dsDNA, one strand shown
# ELK1 = target: T1, ELK1 (Homo sapiens, UniProt P19419 1-428)
# T1 sequence: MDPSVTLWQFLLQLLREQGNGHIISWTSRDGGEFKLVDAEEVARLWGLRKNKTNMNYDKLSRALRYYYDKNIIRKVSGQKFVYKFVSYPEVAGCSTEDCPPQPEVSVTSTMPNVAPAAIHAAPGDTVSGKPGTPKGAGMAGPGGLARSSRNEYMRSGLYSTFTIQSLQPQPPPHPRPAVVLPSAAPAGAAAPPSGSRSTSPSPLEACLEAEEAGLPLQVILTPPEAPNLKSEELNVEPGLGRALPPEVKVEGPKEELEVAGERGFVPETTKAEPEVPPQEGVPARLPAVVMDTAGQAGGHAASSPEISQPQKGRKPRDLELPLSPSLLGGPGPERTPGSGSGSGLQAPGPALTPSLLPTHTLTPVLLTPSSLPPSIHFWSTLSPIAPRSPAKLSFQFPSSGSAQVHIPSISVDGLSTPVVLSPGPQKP
# Procedure, shortened: (§1)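 Pools were built from human transcription factors expressed in yeast as GST fusions, captured on glutathione beads and DNA-barcoded, along with a tag-only sample. Incubation with 200 nmole of a 16-mer random double-stranded DNA library lasted 30 min at room temperature in Tris/NaCl/DTT/glycerol buffer, and was followed by washing, 0.1% formaldehyde crosslinking, proximity ligation, PCR amplification and Illumina NextSeq500 sequencing. Binding signal is the quotient of each hexamer's read frequency for a factor and its frequency for the tag-only sample.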
# GABPA = target: T2, GABPA (Homo sapiens, UniProt Q06546 1-454)
# T2 sequence: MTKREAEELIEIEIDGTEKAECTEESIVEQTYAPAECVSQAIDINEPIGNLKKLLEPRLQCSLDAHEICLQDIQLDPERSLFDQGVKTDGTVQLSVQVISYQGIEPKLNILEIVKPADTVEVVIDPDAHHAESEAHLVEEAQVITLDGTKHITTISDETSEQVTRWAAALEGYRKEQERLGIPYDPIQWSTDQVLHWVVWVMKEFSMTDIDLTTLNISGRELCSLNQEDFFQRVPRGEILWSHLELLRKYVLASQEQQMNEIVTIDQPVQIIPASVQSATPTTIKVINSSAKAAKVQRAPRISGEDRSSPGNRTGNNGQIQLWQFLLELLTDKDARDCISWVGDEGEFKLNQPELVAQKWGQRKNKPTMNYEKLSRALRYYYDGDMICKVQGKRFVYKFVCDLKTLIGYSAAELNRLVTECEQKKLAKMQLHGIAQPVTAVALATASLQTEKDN
# Procedure, shortened: as §1
# ERG = target: T3, ERG (Homo sapiens, UniProt P11308 1-479)
# T3 sequence: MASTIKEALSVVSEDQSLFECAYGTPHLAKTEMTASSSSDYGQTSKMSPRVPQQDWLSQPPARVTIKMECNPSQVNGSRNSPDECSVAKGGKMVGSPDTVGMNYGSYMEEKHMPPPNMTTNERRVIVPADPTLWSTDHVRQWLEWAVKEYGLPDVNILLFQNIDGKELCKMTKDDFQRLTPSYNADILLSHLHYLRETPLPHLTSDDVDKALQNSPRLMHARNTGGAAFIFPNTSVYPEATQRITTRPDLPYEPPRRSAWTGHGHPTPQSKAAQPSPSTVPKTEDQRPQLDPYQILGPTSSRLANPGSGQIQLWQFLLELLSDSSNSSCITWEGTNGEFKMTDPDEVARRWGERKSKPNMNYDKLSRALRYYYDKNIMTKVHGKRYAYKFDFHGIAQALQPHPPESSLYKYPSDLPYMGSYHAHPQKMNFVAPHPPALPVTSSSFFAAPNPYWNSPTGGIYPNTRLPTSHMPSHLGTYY
# Procedure, shortened: as §1
# ELF1 = ELF1 (Homo sapiens, UniProt P32519 1-619)
# Procedure, shortened: as §1
# EHF = target: T4, EHF (Homo sapiens, UniProt Q9NZC4 1-300)
# T4 sequence: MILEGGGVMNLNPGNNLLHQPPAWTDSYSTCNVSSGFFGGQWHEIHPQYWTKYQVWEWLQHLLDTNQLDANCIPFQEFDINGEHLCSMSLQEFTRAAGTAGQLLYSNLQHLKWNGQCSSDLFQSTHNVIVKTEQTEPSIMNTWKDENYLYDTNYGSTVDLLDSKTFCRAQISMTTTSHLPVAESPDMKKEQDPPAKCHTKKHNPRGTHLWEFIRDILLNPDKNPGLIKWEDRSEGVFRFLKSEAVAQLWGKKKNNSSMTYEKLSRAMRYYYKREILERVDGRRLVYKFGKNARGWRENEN
# Procedure, shortened: as §1
# SPIB = SPIB (Homo sapiens, UniProt Q01892 1-262)
# Procedure, shortened: as §1
# FEV = target: T5, FEV (Homo sapiens, UniProt Q99581 1-238)
# T5 sequence: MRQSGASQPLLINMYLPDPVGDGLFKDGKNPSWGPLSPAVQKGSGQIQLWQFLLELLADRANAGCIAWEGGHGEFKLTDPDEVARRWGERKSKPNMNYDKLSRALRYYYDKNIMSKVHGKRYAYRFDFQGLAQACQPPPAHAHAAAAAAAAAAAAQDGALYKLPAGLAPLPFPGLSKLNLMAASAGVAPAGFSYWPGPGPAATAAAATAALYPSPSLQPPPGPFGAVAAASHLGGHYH
# Procedure, shortened: as §1
# ETV5 = ETV5 (Homo sapiens, UniProt P41161 1-510)
# Procedure, shortened: as §1
# ELF4 = ELF4 (Homo sapiens, UniProt Q99607 1-663)
# Procedure, shortened: as §1
# Chain of ETV5 (P41161 whole entry): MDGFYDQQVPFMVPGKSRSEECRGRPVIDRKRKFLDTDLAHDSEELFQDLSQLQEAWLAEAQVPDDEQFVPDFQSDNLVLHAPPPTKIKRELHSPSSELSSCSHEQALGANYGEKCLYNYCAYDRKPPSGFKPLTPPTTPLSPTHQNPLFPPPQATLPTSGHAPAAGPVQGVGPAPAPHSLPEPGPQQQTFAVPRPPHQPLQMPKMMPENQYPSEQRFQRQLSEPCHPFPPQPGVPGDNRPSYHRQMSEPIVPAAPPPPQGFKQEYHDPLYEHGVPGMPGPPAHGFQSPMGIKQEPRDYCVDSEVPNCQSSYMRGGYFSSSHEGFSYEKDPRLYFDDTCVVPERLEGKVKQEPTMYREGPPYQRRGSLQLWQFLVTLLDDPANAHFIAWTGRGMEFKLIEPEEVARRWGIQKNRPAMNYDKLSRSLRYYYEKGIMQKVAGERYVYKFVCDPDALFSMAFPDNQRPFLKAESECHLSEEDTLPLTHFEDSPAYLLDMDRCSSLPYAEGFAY
# Chain of SPIB (Q01892 whole entry): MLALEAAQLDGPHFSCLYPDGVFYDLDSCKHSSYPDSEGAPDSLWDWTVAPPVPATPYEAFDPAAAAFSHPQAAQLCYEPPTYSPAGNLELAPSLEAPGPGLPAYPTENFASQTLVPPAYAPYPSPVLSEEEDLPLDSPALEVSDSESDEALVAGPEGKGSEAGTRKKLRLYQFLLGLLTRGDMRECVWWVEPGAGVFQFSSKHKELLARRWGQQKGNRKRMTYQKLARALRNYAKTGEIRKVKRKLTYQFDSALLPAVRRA
# Chain of ELF4 (Q99607 whole entry): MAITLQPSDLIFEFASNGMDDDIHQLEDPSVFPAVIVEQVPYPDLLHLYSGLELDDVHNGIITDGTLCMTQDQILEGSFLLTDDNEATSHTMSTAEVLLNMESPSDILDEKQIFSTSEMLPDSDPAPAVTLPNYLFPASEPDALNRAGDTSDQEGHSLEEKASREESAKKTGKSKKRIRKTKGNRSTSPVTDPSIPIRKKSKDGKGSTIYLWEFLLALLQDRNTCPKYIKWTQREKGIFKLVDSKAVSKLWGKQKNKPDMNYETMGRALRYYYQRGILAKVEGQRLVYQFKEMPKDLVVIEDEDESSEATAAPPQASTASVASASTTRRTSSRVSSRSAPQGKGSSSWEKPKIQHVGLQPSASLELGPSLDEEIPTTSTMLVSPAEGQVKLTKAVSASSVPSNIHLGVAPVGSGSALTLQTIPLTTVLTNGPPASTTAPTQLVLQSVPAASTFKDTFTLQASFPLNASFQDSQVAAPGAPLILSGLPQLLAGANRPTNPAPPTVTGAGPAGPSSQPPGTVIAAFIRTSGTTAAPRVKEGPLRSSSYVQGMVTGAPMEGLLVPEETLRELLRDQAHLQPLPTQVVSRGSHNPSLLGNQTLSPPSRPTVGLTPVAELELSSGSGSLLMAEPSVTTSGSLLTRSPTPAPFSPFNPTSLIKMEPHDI
# Chain of ELF1 (P32519 whole entry): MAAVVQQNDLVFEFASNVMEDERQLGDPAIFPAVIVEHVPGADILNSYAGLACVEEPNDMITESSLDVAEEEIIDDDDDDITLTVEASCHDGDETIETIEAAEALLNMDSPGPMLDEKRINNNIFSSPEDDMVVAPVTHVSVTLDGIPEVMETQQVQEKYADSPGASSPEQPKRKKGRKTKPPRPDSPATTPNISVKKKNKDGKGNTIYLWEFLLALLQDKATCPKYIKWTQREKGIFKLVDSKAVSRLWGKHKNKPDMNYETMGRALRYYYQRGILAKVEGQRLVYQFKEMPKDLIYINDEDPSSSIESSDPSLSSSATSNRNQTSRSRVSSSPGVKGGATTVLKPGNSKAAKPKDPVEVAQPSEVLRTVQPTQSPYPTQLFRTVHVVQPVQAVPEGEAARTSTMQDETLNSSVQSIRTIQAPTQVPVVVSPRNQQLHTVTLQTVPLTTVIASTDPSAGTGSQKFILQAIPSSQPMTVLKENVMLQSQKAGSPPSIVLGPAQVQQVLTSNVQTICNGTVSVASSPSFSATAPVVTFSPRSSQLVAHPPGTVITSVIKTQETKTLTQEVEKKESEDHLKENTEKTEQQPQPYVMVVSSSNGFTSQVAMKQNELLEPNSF
sequence,measurement,setting,value
CGATGC,binding signal,ELK1,"1.1 fold enrichment (6-mer frequency, TF over GST control)"
same,binding signal,GABPA,"1.19 fold enrichment (6-mer frequency, TF over GST control)"
same,binding signal,ERG,"1.08 fold enrichment (6-mer frequency, TF over GST control)"
same,binding signal,ELF1,"1.02 fold enrichment (6-mer frequency, TF over GST control)"
same,binding signal,EHF,"1.09 fold enrichment (6-mer frequency, TF over GST control)"
same,binding signal,SPIB,"1.06 fold enrichment (6-mer frequency, TF over GST control)"
same,binding signal,FEV,"1.07 fold enrichment (6-mer frequency, TF over GST control)"
same,binding signal,ETV5,"1.11 fold enrichment (6-mer frequency, TF over GST control)"
same,binding signal,ELF4,"1.19 fold enrichment (6-mer frequency, TF over GST control)"

# From PMC7862700, “An all-to-all approach to the identification of sequence-specific readers for epigenetic DNA modifications on cytosine”
